# Bioassay records: PubChem, several laboratories
# MazF activator = increases E. coli MazEF RNase cleavage of RNA. P0AE70. FAM/BHQ RNA-DNA oligo cleavage fluorescence, 5 h. activation, % at 20 µM. actives 0.32% (n = 350,000); in the data active = activation above about 50%
# Target sequence (P0AE70 whole entry, looked up): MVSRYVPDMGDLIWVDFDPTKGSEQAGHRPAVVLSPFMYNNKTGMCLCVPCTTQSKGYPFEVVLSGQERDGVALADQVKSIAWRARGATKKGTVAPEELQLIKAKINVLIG
# Anthrax LF inh2 = inhibitors of Bacillus anthracis lethal factor protease; P15917; multiplex microsphere protease cleavage assay, LF; inhibition, % at 10 µM; actives 0.12% (n = 360,000); AID 588501; note: plate controls were buffer without enzyme for full effect and enzyme alone for no effect
# Autofluor counter = compound fluorescence in toxin protease inhibitor counterscreen | actives 3.1% (n = 360,000) | compound autofluorescence counterscreen, microsphere flow cytometry; active compounds read high | fluorescence intensity (concentration not given with the values); in the data active = fluorescence intensity above about 16000; inconclusive = no clear call, values can overlap the other calls
# BoNT F protease = BoNT F light chain protease inhibition; Multiplex microsphere protease cleavage assay, flow cytometry; inhibition, % at 10 µM; actives 0.22% (n = 360,000); in the data active = inhibition above about 35%, passing the limit was not always enough; inconclusive = no clear call, values can overlap the other calls; note: plate controls were buffer without enzyme for full effect and enzyme alone for no effect
# PriA SSB inh = inhibitors of Klebsiella pneumoniae PriA binding to SSB C-terminal tail; inhibition, % at 33 µM; actives 0.6% (n = 430,000); AlphaScreen SSBct-PriA binding, biotinylated peptide; in the data active = inhibition mostly above about 37%, no sharp cut-off; inactive = mostly below about 20%;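 note: plate controls were negative control peptide for no effect and reference peptide for full effect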
# BoNT A protease = blocks Botulinum neurotoxin A light chain protease | actives 0.17% (n = 360,000) | multiplex microsphere protease substrate cleavage, flow cytometry | inhibition, % at 10 µM | AID 588499; note: plate controls were buffer without enzyme for full effect and enzyme alone for no effect
# Starred values were filed as active, the others as inactive; ? = inconclusive; / = no result shown; + = active, no number; ! = not confirmed by another sample. Most compounds without a hit are left out; they make up all but 3.3% or so of the library. Cut-off read from the data, not from the text of the source, unless noted: active = inhibition above about 30%; inconclusive = no clear call, values can overlap the other calls; inactive = below that.
SMILES,MazF activator,Anthrax LF inh2,Autofluor counter,BoNT F protease,PriA SSB inh,BoNT A protease
CCCCc1ccc(NC(=O)CSc2nc3c(-c4ccccc4)csc3c(=O)n2C)cc1,/,/,/,/,-2,/
Nc1nnc(CC(=O)NN=Cc2ccc(-c3ccccc3)o2)s1,/,/,/,/,-7,/
O=C(C1CCCN(S(=O)(=O)c2ccc(Br)cc2)C1)N1CCN(Cc2ccccc2)CC1 (configuration not stated),4,-60,55843*,-391,5,-234
Cc1cccc(OCc2nnc(SCC(=O)N3CCc4ccccc43)n2C)c1,4,-2,24057*,-1,11,-3
O=C(NCCCO)NC12CC3CC(CC(C3)C1)C2,1,-1,19797*,5,4,3
O=C(CS(=O)(=O)c1ccc(F)cc1)Nc1ccc2ncsc2c1,/,/,/,/,-21,/
O=C(NC1CCCCC1)N(CCN1CCOCC1)Cc1cc2cc3c(cc2[nH]c1=O)OCCO3,-5,0,19967*,-1,-1,1
CN(C)S(=O)(=O)c1ccc(-c2nnc(NC(=O)/C=C/c3cccs3)o2)cc1,/,/,/,/,-3,/
Cc1nc(SCC(=O)NCCc2ccccc2)c2oc3ccccc3c2n1,-2,5,16266*,-2,-6,1
Cn1c(=O)c2[nH]c(-c3ccccc3)c(O)c2n(C)c1=O,+,0,2120,-11,-2,0
Cc1nc2nc(CCc3ccccc3)nn2c(C)c1Cl,3,1,9302,15,-18,2
O=C(Nc1cccc(-c2nc3ccccc3s2)c1)c1cc(-n2cnnc2)ccc1Cl,-1,-2,4151,0,-2,0
NS(=O)(=O)c1ccc(CCNC(=O)c2cc(-c3ccc(Br)cc3)nc3ccccc23)cc1,-10,-1,2467,-6,3,0
CC(C)(C)N(Cc1ccccc1)C(=O)CSc1nnc(CNc2ccc(F)cc2)o1,-1,-10,17024*,13,-18,10
CCn1c(-c2cccnc2Cl)nc2cc(Cl)c(Cl)cc21,-3,-2,23561*,0,-8,?
COc1cc(CN2CCCC(C)C2)cc([N+](=O)[O-])c1O (configuration not stated),-17,0,23731*,-2,-6,0
Cc1cccc(C)c1NC(=O)CC(N)=NO,/,/,/,/,-3,/
Cc1nc(-n2nc(-c3cccs3)cc2NC(=O)c2ccc(S(=O)(=O)N(C)C)cc2)[nH]c(=O)c1C,/,/,/,/,-6,/
CCOc1ccccc1C(=O)NCCC(O)c1ccco1 (configuration not stated),/,/,/,/,0,/
CS(=O)(=O)NCCSCc1c(F)cccc1Cl,1,1,2553,-2,-7,0
O=C(c1cnc2ccccc2n1)N1CCSC(c2ccccc2)CC1 (configuration not stated),/,/,/,/,-8,/
COCCCn1c(=O)/c(=C/c2ccccc2OC(F)F)s/c1=C(\C#N)C(=O)NCCOC,72*,-17,3123,6,-7,0
CC(=O)Nc1ccc(SCCCC(=O)N2CCc3ccccc32)nn1,/,/,/,/,-1,/
Cc1ncoc1C(=O)Nc1ccc2c(c1)OCCO2,3,-5,18125*,6,-3,6
CCCCN(CCCC)S(=O)(=O)c1ccc(NS(=O)(=O)c2ccc(NC(C)=O)cc2)cc1,6,1,21196*,-3,-2,?
SMILES,MazF activator,Anthrax LF inh2,Autofluor counter,BoNT F protease,PriA SSB inh,BoNT A protease
COc1ccc2nc(SCC(C)=O)c(C#N)cc2c1,934*,5,2520,7,-17,12
CC1(C)C2CC=C(CN3CCC(O)CC3)C1C2 (configuration not stated),-4,-2,16149*,0,6,?
Cc1ccc(S(=O)(=O)N2CCCC(C(=O)NCc3ccc4c(c3)OCO4)C2)cc1 (configuration not stated),10,0,3682,11,-16,0
COc1cc(OC)c(C2C(C(=O)Nc3ccccc3)=C(C)Nc3ncnn32)cc1OC (configuration not stated),-5,0,16373*,1,-8,0
COc1ccc(-c2nnnn2C)cc1S(=O)(=O)NCCc1ccccc1,4,2,19418*,3,-16,?
COc1ccc2c(c1)C(=NNc1ccc(C(=O)O)cc1)c1cc(OC)ccc1-2,20,-2,3613,0,5,0
O=C(CSc1n[nH]c(-c2ccccn2)n1)Nc1ccc(F)cc1,-26,-2,3041,4,82*,-2
COc1ccc(F)cc1S(=O)(=O)NCCOc1ccc(F)cc1,/,/,/,/,-9,/
Cc1ccc(NC(=O)NNS(=O)(=O)c2ccc(Br)cc2)cc1,0,-1,2091,0,-6,0
O=C(Nc1ccccc1C(=O)N1CCCCC1)C1CCCCC1,-6,0,22702*,-1,3,-2
COc1ccc2nc(-c3ccc(C)c(NC(=O)c4ccccc4C)c3)cn2n1,/,/,/,/,-17,/
CCn1nnc(NC(=O)COc2cc(C)ccc2C(C)C)n1,-2,-2,20175*,-4,-1,-2
O=S(=O)(/C=C/c1ccccc1)Oc1ccccc1,-4,0,21677*,-4,-3,-3
COCCCNC(=O)CS(=O)(=O)Cc1nc(-c2cccc(OC)c2)oc1C,7,1,20516*,-4,-7,-3
CCCc1cc(=O)n2c(n1)SCC2CC(=O)O (configuration not stated),/,/,/,/,16,/
Cn1c(=O)[nH]c(=O)c2c1nc(Br)n2CCSc1nnnn1-c1ccccc1,4,-2,11588,-6,-2,-2
COc1ccc(C(=O)NCC(=O)O)cc1,5,-4,17003*,-8,5,-2
c1ccc(-n2c(SCc3nc(-c4cccs4)no3)nnc2-c2ccco2)cc1,-7,-4,10902,-7,87*,0
O=C(CSc1cn(CCNC(=O)c2ccc(Cl)cc2)c2ccccc12)Nc1ccc2c(c1)OCO2,/,/,/,/,16,/
COc1cccc(CNc2ncc(Br)cc2Br)c1O,-18,0,3394,1,-5,0
COc1ccc(Nc2nc3ccc(C)cc3cc2C#N)c(OC)c1,139*,-1,2567,0,-6,2
c1ccc(-c2nnc3sc(-c4ccco4)nn23)nc1,/,/,/,/,25,/
C=CCn1c(SCC(=O)Nc2ccc(S(N)(=O)=O)cc2)nc2sc3c(c2c1=O)CCC3,/,/,/,/,3,/
Cc1c(Cl)cccc1S(=O)(=O)NCc1nn(C)c(=O)c2ccccc12,/,/,/,/,-15,/
CCOc1ccc(NC(=O)CN(C)C(=O)c2ccc(OCc3ccccc3)c(OC)c2)cc1OCC,-5,0,4633,-8,42*,1
CC(=O)Nc1cccc(C(=O)Nc2nc(-c3ccccn3)cs2)c1,/,/,/,/,67*,/
